Laboratory results: PubChem BioAssay (NCATS)
Results filed as inconclusive are left out. Calls of active or inactive are those of the source. Unless noted, calls come from the whole dose curve; as a rule, active = well fitted curve in the direction sought with a large enough effect; inconclusive = small, poorly fitted or top-dose-only effect, or another doubt; inactive = no such curve, though single readings can be large; an effect the other way counts as inactive or inconclusive.

Assays:
NIH3T3 = test: qHTS assay to identify novel small-molecules to repurpose for Merkel cell carcinoma treatment (AID 1296009); conditions: MCC and control cell lines, CellTiter-Glo viability, 72 h; at 44.8 µM (top of the series) unless noted; note: nearly all actives have a fitted effect of over 60% in size
Procedure, shortened: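 Cells were incubated with compound for 72 hr at 37 degree celsius before CellTiter-Glo addition. Luminescence was normalized with no-cell wells as full cytotoxicity and DMSO as baseline.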

C33A = test: Primary qHTS to identify gynecologic anti-cancer compounds using libraries of approved drugs and bioactive compounds (AID 1345084); conditions: Gynecologic cancer cell panel viability, ATPlite luminescence, 48 h; series mostly up to 57.5 µM; note: % is set by controls: 0 for no effect and ±100 for the full control effect; nearly all actives have a fitted effect of over 55% in size
Procedure, shortened: (§1)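 ATP-based viability (ATPlite), 1,000 cells/well, 16 h pre-incubation, 48 h compound at 37 C, 5% CO2, 15 min RT before read.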

CAOV3 = test: as above; conditions: Gynecologic cancer cell panel viability, ATPlite luminescence, 48 h; series mostly up to 57.5 µM
Procedure, shortened: as §1

CASKI = test: as above; conditions: Gynecologic cancer cell panel viability, ATPlite luminescence, 48 h; series mostly up to 57.5 µM
Procedure, shortened: as §1

Es-2 = test: as above; conditions: Gynecologic cancer cell panel viability, ATPlite luminescence, 48 h; series mostly up to 57.5 µM
Procedure, shortened: as §1

HeLa = test: as above; conditions: Gynecologic cancer cell panel viability, ATPlite luminescence, 48 h; series mostly up to 57.5 µM
Procedure, shortened: as §1

Hek293T = test: as above; conditions: Gynecologic cancer cell panel viability, ATPlite luminescence, 48 h, control line for the selectivity index; series mostly up to 57.5 µM
Procedure, shortened: as §1

JEG-3 = test: as above; conditions: Gynecologic cancer cell panel viability, ATPlite luminescence, 48 h; series mostly up to 57.5 µM
Procedure, shortened: as §1

OV90 = test: as above; conditions: Gynecologic cancer cell panel viability, ATPlite luminescence, 48 h; series mostly up to 57.5 µM
Procedure, shortened: as §1

PA-1 = test: as above; conditions: Gynecologic cancer cell panel viability, ATPlite luminescence, 48 h; series mostly up to 57.5 µM
Procedure, shortened: as §1

Tov-21-G = test: as above; conditions: Gynecologic cancer cell panel viability, ATPlite luminescence, 48 h; series mostly up to 57.5 µM
Procedure, shortened: as §1

Tov112D = test: as above; conditions: Gynecologic cancer cell panel viability, ATPlite luminescence, 48 h; series mostly up to 57.5 µM
Procedure, shortened: as §1

SKOV3 = test: as above; conditions: Gynecologic cancer cell panel viability, ATPlite luminescence, 48 h; series mostly up to 57.5 µM
Procedure, shortened: as §1

[1] = target: Nuclear receptor subfamily 1 group I member 2 (Rattus norvegicus) (UniProt Q9R1A7); test: qHTS assay for small molecule activators of the rat pregnane X receptor (rPXR) signaling pathway (AID 651751; call rule not given here; note: 0% is about no effect); conditions: rPXR reporter cells, luciferase (One-Glo), 24 h
[2] = qHTS assay for small molecule activators of the human pregnane X receptor (PXR) signaling pathway (AID 720659; call rule not given here; note: 0% is about no effect)

Chain of Nuclear receptor subfamily 1 group I member 2 (Rattus norvegicus) (Q9R1A7 whole entry, looked up): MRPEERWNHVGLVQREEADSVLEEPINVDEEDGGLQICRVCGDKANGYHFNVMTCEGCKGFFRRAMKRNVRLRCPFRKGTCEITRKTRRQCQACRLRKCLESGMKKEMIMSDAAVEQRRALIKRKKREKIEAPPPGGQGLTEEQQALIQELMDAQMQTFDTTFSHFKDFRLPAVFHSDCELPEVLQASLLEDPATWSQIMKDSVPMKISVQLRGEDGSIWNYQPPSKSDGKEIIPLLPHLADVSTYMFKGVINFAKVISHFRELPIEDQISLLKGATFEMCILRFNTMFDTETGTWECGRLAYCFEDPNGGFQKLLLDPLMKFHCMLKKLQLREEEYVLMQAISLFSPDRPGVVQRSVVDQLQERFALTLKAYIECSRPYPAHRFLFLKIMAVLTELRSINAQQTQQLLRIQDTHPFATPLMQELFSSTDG

COc1cc2nc(=NC(=O)c3cccnc3)n3c(c2cc1OC)NCC3
inactive: outcome (NIH3T3) | Potency (C33A) | Potency (CAOV3) | outcome (CASKI) | Potency (Es-2) | Potency (HeLa) | Potency (Hek293T) | Potency (JEG-3) | Potency (OV90) | Potency (PA-1) | Potency (Tov-21-G) | Potency (Tov112D)

O=C(/C=C/c1ccc(O)cc1)O[C@@H]1C[C@@](O)(C(=O)O)C[C@@H](O)[C@@H]1O
inactive: outcome (NIH3T3) | Potency (C33A) | Potency (CAOV3) | outcome (CASKI) | Potency (Es-2) | Potency (HeLa) | Potency (Hek293T) | Potency (JEG-3) | Potency (OV90) | Potency (PA-1) | Potency (Tov-21-G) | Potency (Tov112D)

C/C=C/C=C/C=C/C(=O)O[C@@H]1C=C(CO)[C@](O)(CO)[C@@]2(C)CCCC(C)(C)[C@H]12
inactive: outcome (NIH3T3) | Potency (C33A) | Potency (CAOV3) | outcome (CASKI) | Potency (Es-2) | Potency (HeLa) | Potency (Hek293T) | Potency (JEG-3) | Potency (OV90) | Potency (PA-1) | Potency (Tov-21-G) | Potency (Tov112D)

COc1cc(/C=C/C(=O)OCC2OC(OC3(CO)OC(CO)C(O)C3O)C(O)C(O)C2O)ccc1O (centres undefined)
inactive: outcome (NIH3T3) inactive [at 17.4 µM] | Potency (C33A) | Potency (CAOV3) | outcome (CASKI) | Potency (Es-2) | Potency (HeLa) | Potency (Hek293T) | Potency (JEG-3) | Potency (OV90) | Potency (PA-1) | Potency (Tov-21-G) | Potency (Tov112D)

O=C(O)c1ccnc2cc(C(OCC3CCC(F)(F)CC3)c3ccccc3Cl)[nH]c12 (centres undefined)
inactive: outcome (NIH3T3) | Potency (C33A) | Potency (CAOV3) | outcome (CASKI) | Potency (Es-2) | Potency (Hek293T) | Potency (JEG-3) | Potency (OV90) | Potency (PA-1) | Potency (SKOV3) | Potency (Tov-21-G) | Potency (Tov112D)

Cc1cc(O[C@@H]2O[C@H](COC(=O)CC(=O)O)[C@@H](O)[C@H](O)[C@H]2O)c(C(C)C)cc1O
inactive: outcome (NIH3T3) inactive [at 17.4 µM] | Potency (C33A) | Potency (CAOV3) | outcome (CASKI) | Potency (Es-2) | Potency (HeLa) | Potency (Hek293T) | Potency (JEG-3) | Potency (OV90) | Potency (PA-1) | Potency (Tov-21-G) | Potency (Tov112D)

CC1(C)CCCC2(C)c3c4c(c(=O)oc(=O)c3=CCC12)=CCC1C(C)(C)CCCC41C (centres undefined)
inactive: outcome (NIH3T3) inactive [at 17.4 µM] | Potency (C33A) | Potency (CAOV3) | outcome (CASKI) | Potency (Es-2) | Potency (HeLa) | Potency (Hek293T) | Potency (JEG-3) | Potency (OV90) | Potency (PA-1) | Potency (Tov-21-G) | Potency (Tov112D)

CCCN(CCN1CCN(c2ccccc2OC)CC1)C1CCc2ncsc2C1 (centres undefined)
inactive: outcome (NIH3T3) | Potency (C33A) | Potency (CAOV3) | outcome (CASKI) | Potency (Es-2) | Potency (HeLa) | Potency (Hek293T) | Potency (JEG-3) | Potency (OV90) | Potency (PA-1) | Potency (Tov-21-G) | Potency (Tov112D)

COC(=O)C1=COC(OC2OC(CO)C(O)C(O)C2O)C2C(C)CC(=O)C12O (centres undefined)
inactive: outcome (NIH3T3) inactive [at 17.4 µM] | Potency (C33A) | Potency (CAOV3) | outcome (CASKI) | Potency (Es-2) | Potency (HeLa) | Potency (Hek293T) | Potency (JEG-3) | Potency (OV90) | Potency (SKOV3) | Potency (Tov-21-G) | Potency (Tov112D)

CC1=CC[C@@]2(C)CC[C@@](O)(C(C)C)[C@@H]2[C@@H](O)C1
inactive: outcome (NIH3T3) | Potency (C33A) | Potency (CAOV3) | outcome (CASKI) | Potency (Es-2) | Potency (HeLa) | Potency (Hek293T) | Potency (JEG-3) | Potency (OV90) | Potency (PA-1) | Potency (Tov-21-G) | Potency (Tov112D)

Nc1nc2c(nc(Sc3ccc(Cl)cc3)n2[C@@H]2O[C@@H]3COP(=O)(O)O[C@H]3[C@H]2O)c(=O)[nH]1
inactive: outcome (NIH3T3) | Potency (C33A) | Potency (CAOV3) | outcome (CASKI) | Potency (Es-2) | Potency (HeLa) | Potency (Hek293T) | Potency (JEG-3) | Potency (OV90) | Potency (PA-1) | Potency (Tov-21-G) | Potency (Tov112D)

C=CC1(C)C=C2CC[C@H]3[C@@](C)(C(=O)O)CCC[C@]3(C)C2CC1 (some centres undefined)
inactive: outcome (NIH3T3) | Potency (C33A) | Potency (CAOV3) | outcome (CASKI) | Potency (Es-2) | Potency (HeLa) | Potency (Hek293T) | Potency (JEG-3) | Potency (OV90) | Potency (PA-1) | Potency (Tov-21-G) | Potency (Tov112D)

CCOC(=O)c1ccc(NC2CCCCC2)c(N)c1
inactive: outcome (NIH3T3) | Potency (C33A) | Potency (CAOV3) | outcome (CASKI) | Potency (Es-2) | Potency (HeLa) | Potency (Hek293T) | Potency (JEG-3) | Potency (OV90) | Potency (PA-1) | Potency (Tov-21-G) | Potency (Tov112D)

H-DPPDPDRFYGMM-NH2
inactive: outcome (NIH3T3) inactive [at 17.4 µM] | Potency (C33A) | Potency (CAOV3) | outcome (CASKI) | Potency (Es-2) | Potency (HeLa) | Potency (Hek293T) | Potency (JEG-3) | Potency (OV90) | Potency (PA-1) | Potency (Tov-21-G) | Potency (Tov112D)

COc1ccc(CCC(=O)c2c(O)cc(O[C@@H]3O[C@H](CO)[C@@H](O)[C@H](O)[C@H]3O[C@@H]3O[C@@H](C)[C@H](O)[C@@H](O)[C@H]3O)cc2O)cc1O
inactive: outcome (NIH3T3) | Potency (C33A) | Potency (CAOV3) | outcome (CASKI) | Potency (Es-2) | Potency (HeLa) | Potency (Hek293T) | Potency (JEG-3) | Potency (PA-1) | Potency (SKOV3) | Potency (Tov-21-G) | Potency (Tov112D) | max response [1] -0.0245% | outcome [2]

Cc1ncc(Cl)cc1NCc1ccc(C(=O)NC(CC2CCCC2)C(=O)NC2CC2)s1 (centres undefined)
inactive: outcome (NIH3T3) | Potency (C33A) | Potency (CAOV3) | outcome (CASKI) | Potency (Es-2) | Potency (HeLa) | Potency (Hek293T) | Potency (JEG-3) | Potency (OV90) | Potency (PA-1) | Potency (Tov-21-G) | Potency (Tov112D)
